Inconclusive results are not listed. Unmarked numbers belong to inactive results. The source made the active and inactive calls. The call rests on the fitted dose curve; in most records, active means well fitted inhibition curve with a large enough effect; inconclusive means small, poorly fitted or top-dose-only effect; inactive means flat fitted curve, though single readings scatter.
Assay: BET inhibitor-based combinations targeting novel dependencies in MECOM-rearranged (r) AML: AML-194 cell line (AID 2202237; further: nearly all actives have a fitted effect of over 40% in size;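 on viability (% of control): plate controls were vehicle wells for no effect and wells without cells for full effect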)
Details: AML-194 (MECOM-r AML) viability, CellTiter-Glo, 48 h; series mostly up to 46 µM; viability (% of control): at the top concentration
Text: Ecotropic viral insertion site 1 (EVI1) is located on chromosome 3q26.2 as part of the MECOM (MDS and EVI1 complex) locus. Under normal hematopoiesis, EVI1 is a regulator of hematopoietic stem cell maintenance and self-renewal and EVI1 levels decrease as the cells differentiate. In approximately 5-10% of de novo acute myeloid leukemia (AML) EVI1 is aberrantly expressed, including Chromosomal inv(3)(q21;q26.2) or t(3;3)(q21;q26.2) alterations (MECOM-r) that account for about 50% of AML with EVI1 overexpression 31. AMLs with high levels of EVI1 have a poor prognosis and an overall survival time averaging between 10-14 months. EVI1 overexpression confers resistance in leukemia cells, highlighting the need to develop new targeted therapies for EVI1 overexpressing AMLs.
Here, we performed an unbiased chemical drug screening by evaluating the single agent activity of a collection of 2,480 oncology-focused, approved and investigational drugs (NCATS Mechanism Interrogation Plates, MIPE v5.0) against a panel of seven AML cell lines. These included four MECOM-r cell-lines (AML-191, AML-194, UCSD-AML1 and HNT-34) and three non-MECOM-r AMLs (MV4-11, OCI-AML3 and SET-2). Exploiting the mechanistic redundancy built in the library, we identified target-level sensitivities in MECOM-r AML cells and relative activity as compared to other AML subtypes.
A collection of 2480 mechanistically annotated dugs (MIPE v5.0) was used to screen four 3q26.2 rearranged AML cell lines and three non-3q26.2 rearranged AML cell lines. This library purposely exploits redundancy by including multiple inhibitors of key onco-targets, while simultaneously encompassing mechanistic diversity, targeting more than 800 distinct mechanisms of action. Briefly, cells were seeded in 5 uL of growth media using a Multidrop Combi dispenser into 1536 well white polystyrene tissue culture treated plates (Corning) at a density of 500cells/well. For each cell-line, for each of the 2480 drugs in MIPE v5.0 library, an 11-point dose curve was generated via a 1536 pin-tool. Plates were incubated for 48 hr at standard incubator conditions, covered by a stainless steel gasketed lid to prevent evaporation. Cell viability was determined by luminescence based, Cell Titer Glo assay (Promega). In detail, 3 uL of Cell Titer Glo were added to each well and plates were incubated at room temperature for 15 min with a stainless-steel lid in place. Luminescence readings were taken using a Viewlux (PerkinElmer) with a 2 s exposure time per plate. Compound dose-response curves were normalized to DMSO and empty well controls on each plate. Quantitative drug activity data from dose-response curves was determined utilizing area Under the Curve (AUC) and Z-transformed AUC (Z-AUC, a mean-centering transformation applied to each individual cell-line screened).
Potency means the concentration at half of the fitted maximal effect.

Row | Compound | Potency | viability (% of control)
1 | CCc1c(-c2ccccc2C)nc2c(C#N)c[nH]n2c1=O | inactive | –
2 | Cc1ncsc1-c1ccc([C@H](C)NC(=O)[C@@H]2C[C@@H](O)CN2C(=O)[C@@H](NC(=O)COCCCOCCNC(=O)C[C@@H]2N=C(c3ccc(Cl)cc3)c3c(sc(C)c3C)-n3c(C)nnc32)C(C)(C)C)cc1 | 0.186 µM (active) | –
3 | Cc1ccc(-c2ncc(Cl)cc2-c2ccc(S(C)(=O)=O)cc2)cn1 | – | 100%
4 | CNC(=O)[C@H]1O[C@@H](n2cnc3c(NCc4cccc(I)c4)nc(Cl)nc32)[C@H](O)[C@@H]1O | – | 69.4%
5 | Cc1onc(-c2ccc(F)cc2)c1COc1ccc(C(=O)N2CCS(=O)(=O)CC2)cn1 | – | 93.1%
6 | O=C(/C=C/c1ccc(CN(CCO)CCc2c[nH]c3ccccc23)cc1)NO | 0.332 µM (active) | –
7 | CCN(CC)C(=O)Cc1csc(NS(=O)(=O)c2cccc(Cl)c2C)n1 | – | 89.4%
8 | Cc1ccc2nc(NCCN)c3ncc(C)n3c2c1 | 8.33 µM (active) | –
9 | COc1cc2c(cc1OC(C)C)[C@H](c1ccc(Cl)cc1)N(c1ccc(N(C)CC3CCC(N4CCN(C)C(=O)C4)CC3)cc1)C(=O)C2 (stereo not given in full) | 10.5 µM (active) | –
10 | Cn1c(=O)c2c(ncn2CC2OCCO2)n(C)c1=O | – | 112%
11 | Nc1[nH]nc2nnc(-c3c(-c4ccccc4)nn4ccccc34)cc12 | – | 93.9%
12 | COc1cc(C(=O)O)ccc1NC(=O)[C@@H]1N[C@@H](CC(C)(C)C)[C@](C#N)(c2ccc(Cl)cc2F)[C@H]1c1cccc(Cl)c1F | 0.833 µM (active) | –
13 | C[C@H]1[C@H](O)O[C@@H]2O[C@@]3(C)CC[C@H]4[C@H](C)CC[C@@H]1[C@@]24OO3 | 4.68 µM (active) | –
14 | CO[C@@]12[C@H](COC(N)=O)C3=C(C(=O)C(C)=C(N)C3=O)N1C[C@@H]1N[C@@H]12 | – | 93.6%
15 | Cc1cc(I)ccc1Nc1c(C(=O)NOCC2CC2)cc(F)c(F)c1F | 20.9 µM (active) | –
16 | O=C(Nc1ncc(SCCN2CCCC2)s1)[C@]1(c2ccc(S(=O)(=O)C3CC3)cc2)C[C@H]1C1CCCCC1 | 16.6 µM (active) | –
17 | C[C@@H]1COCCN1c1cc(C2(S(C)(=N)=O)CC2)nc(-c2ccnc3[nH]ccc23)n1 (stereo not given in full) | 5.25 µM (active) | –
18 | CN[C@@H]1C[C@H]2O[C@@](C)([C@@H]1OC)n1c3ccccc3c3c4c(c5c6ccccc6n2c5c31)C(=O)N[C@H]4O | 0.382 µM (active) | –
19 | CCCCCCCCCCCCCCCCCCCCCCO | – | 112% [at 15.6 µM]
20 | COc1ccc(S(=O)(=O)N2CCc3cccc(-c4ccncc4)c32)cc1 | 0.934 µM (active) | –

Row | Compound | Potency | viability (% of control)
21 | CCC(=O)O[C@]1(C(=O)CO)CC[C@H]2[C@@H]3CCC4=CC(=O)CC[C@]4(C)[C@H]3CC[C@@]21C | – | 87.5%
22 | CN1C(=O)[C@@H](NC(=O)c2n[nH]c(Cc3ccccc3)n2)COc2ccccc21 | – | 99%
23 | c1ccc(-c2cc(CCC3CCNCC3)c3ccccc3n2)cc1 | 26.3 µM (active) | –
24 | CC[C@H](C)C(=O)O[C@H]1C[C@H](O)C=C2C=C[C@H](C)[C@H](CC[C@@H](O)C[C@@H](O)CC(=O)O)[C@H]21 | – | 109%
25 | COCCNCc1ccc(-c2cc3nccc(Oc4ccc(NC(=S)NC(=O)Cc5ccc(F)cc5)cc4F)c3s2)nc1 | 2.63 µM (active) | –
26 | O=C(O)c1ccc(CN2CCC(CN[C@@H]3C[C@H]3c3ccccc3)CC2)cc1 | – | 97.3%
27 | C[C@]12CC[C@@H]3c4ccc(O)cc4CC[C@H]3[C@@H]1C[C@@H](O)[C@@H]2O | – | 95.8%
28 | CC(=O)N[C@H]1[C@H](O[C@@H]2c3ccc(c(Cl)c3)Oc3cc4cc(c3O[C@@H]3O[C@H](CO)[C@@H](O)[C@H](O)[C@H]3NC(=O)CCCCCCCC(C)C)Oc3ccc(cc3Cl)C[C@H]3NC(=O)[C@H](N)c5ccc(O)c(c5)Oc5cc(O)cc(c5)[C@H](NC3=O)C(=O)N[C@H]4C(=O)N[C@H]3C(=O)N[C@@H]2C(=O)N[C@@H](C(=O)O)c2cc(O)cc(O[C@H]4O[C@H](CO)[C@@H](O)[C@H](O)[C@@H]4O)c2-c2cc3ccc2O)O[C@H](CO)[C@@H](O)[C@@H]1O | – | 119%
29 | Cn1c(NCCN(CCO)CCCc2ccc([N+](=O)[O-])cc2)cc(=O)n(C)c1=O | – | 113%
30 | N#Cc1c(N(CC(=O)O)CC(=O)O)sc(C(=O)O)c1CC(=O)O | – | 109%
31 | COc1ccc(Cl)c(Nc2nc3ccccc3nc2NS(=O)(=O)c2cccc(NC(=O)C(C)(C)N)c2)c1 | 20.9 µM (active) | –
32 | CCN1CCN(Cc2ccc(NC(=O)c3ccc(C)c(/C=C/c4cnc5[nH]ccc5c4OC)c3)cc2C(F)(F)F)CC1 | 2.95 µM (active) | –
33 | C[C@@H]1C(=O)OC2[C@H](O)[C@]34[C@H]5C[C@@H](C(C)(C)C)[C@]36[C@@H](OC(=O)[C@@H]6O)O[C@@]4(C(=O)O5)[C@]21O (stereo not given in full) | – | 118%
34 | CC(C)C(N)C(=O)OCC(CO)OCn1cnc2c(=O)[nH]c(N)nc21 (stereo not given) | – | 107%
35 | Cc1[nH]c2ccccc2c1CCNCc1ccc(/C=C/C(=O)NO)cc1 | 0.105 µM (active) | –
36 | CSC[C@H]1CN(Cc2c[nH]c3c(N)ncnc23)C[C@@H]1O | – | 91.7%
37 | CN[C@H]1CN(c2ccc3c(=O)c(C(=O)O)cn(-c4nccs4)c3n2)C[C@@H]1OC | 1.52 µM (active) | –
38 | NC[C@@](O)(c1ccc(Cl)cc1)c1ccc(-c2cn[nH]c2)cc1 | 6.61 µM (active) | –
39 | COc1cc2c(Oc3ccc4[nH]c(C)cc4c3F)ccnc2cc1OCC1(N)CC1 | 8.33 µM (active) | –
40 | COCCOc1cnc2ccn([C@H](C)c3nnc4c(F)cc(-c5cnn(C)c5)cn34)c(=O)c2c1 | – | 108%
